# Measured values: paper PMC5540273 (PLoS ONE, 2017)
# Tested on: MARK3
# Details: concentration: 1 μM, replicates: in singlicate; n = 1
# 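Also: KINOMEscan kinase panel screen.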
row,SMILES,%Inh [%]
1,O=C(Nc1cccc(-c2nn3ncccc3c2-c2ccnc(Nc3cccc(C(F)(F)F)c3)n2)c1)c1c(F)cccc1F [GSK299495],2
2,O=C(c1ccc(-c2cc(-c3c[nH]nc3-c3ccccn3)ccn2)cc1)N1CCOCC1 [GW812171],17
3,Cc1cccc(Cn2ccn3c(=O)cc(N4CCOCC4)nc23)c1 [GSK2297542],0
4,NS(=O)(=O)c1cccc(-c2ccc3ncc(N4CCOCC4)nc3c2)c1 [GSK1535721],0
5,CCc1ccnc(/C=C/c2n[nH]c3cc(Sc4ccccc4C(=O)NC)ccc23)c1,3
6,O=c1cc(N2CCOCC2)nc2n(Cc3cccc(C(F)(F)F)c3)ccn12 [GSK2297543],0
7,COC(=O)Nc1nc2cc(Oc3ccc(NC(=O)Nc4cc(F)ccc4F)cc3)ccc2[nH]1.Cl [GW701424],3
8,NS(=O)(=O)CCc1cccc(Nc2nccc(-c3c(-c4cccc(NC(=O)c5c(F)cccc5F)c4)nn4ccccc34)n2)c1 [GSK336735],6
9,O=C(NCCNc1ccnc(Nc2ccc(F)cc2)n1)c1cc2ccccc2s1 [GSK1379874],0
10,CC(C)(C)n1cnc2c(N)ncnc21 [SKF-97359],21
11,COc1cc2c(cc1OC[C@@H](O)CO)ncc1c3ccc(C#N)cc3[nH]c21,0
12,O=C(NCCNc1ccnc(Nc2ccc(F)cc2)n1)Nc1ccccc1F [GSK1379880],0
13,Fc1ccc(-c2ncn(CCCN3CCOCC3)c2-c2ccccn2)cc1 [SB-211742],30
14,O=C(Nc1n[nH]c2cc(-c3cccc(F)c3)ccc12)C1CC1 [SB-735464],0
15,Cc1nnc(-c2ccc(C)c(-c3ccc(C(=O)Nc4ccc(NS(C)(=O)=O)cc4)cc3)c2)o1 [GW702865],0
16,CNc1ncnc2[nH]ncc12 [SKF-18355],35
17,Cc1cccc(-c2nc(-c3ccc(S(C)(=O)=O)cc3)sc2-c2ccncc2)c1,0

row,SMILES,%Inh [%]
1,Nc1nc(-c2ccc3c(N)n[nH]c3c2)cc(N2CCCC2)n1 [GSK2227430],0
2,Fc1ccc(-c2ncn(CCCN3CCOCC3)c2-c2cccnc2)cc1 [SB-211743],0
3,[2H]C([2H])(c1cccc(C(F)(F)F)c1C)n1ccn2c(=O)nc(N3CCOCC3)cc12 [GSK2336394],0
4,c1ccc(-c2cc(-c3c[nH]nc3-c3ccccn3)ccn2)cc1 [GW576604],0
5,CCc1nc(-c2cccc(C)c2)c(-c2ccnc(NCc3ccccc3)c2)s1,0
6,Cn1ccc2ncnc(Oc3ccc(NC(=O)Nc4ccncc4)c(Cl)c3)c21,2
7,COCCNC(=O)c1ccc(-c2cc(C(=O)NC3CC3)cc(F)c2C)cc1 [GW868318],25
8,O=C1NC(=O)C(N2CCc3ccccc32)=C1c1cccc(Cl)c1 [SB-408010],0
9,CN(C1=C(c2ccccc2)C(=O)NC1=O)c1ccccc1 [SB-334860],0
10,NCC(NC(=O)c1cc(-c2cn[nH]c2)c(-c2ccnc3[nH]ccc23)s1)c1ccccc1.O=C(O)C(F)(F)F.O=C(O)C(F)(F)F (stereo not shown) [GSK1325775],0
11,COc1ccc(Nc2nccc(N3CCC(NC(=O)Nc4cccc(C(C)=O)c4)C3)n2)cc1 (stereo not shown) [GSK1379731],0
12,Cn1cc(-c2ccc3c(c2)CCN3C(=O)Cc2ccccc2Cl)c2c(N)ncnc21 [GSK2608885],46
13,O=c1cc(N2CCOCC2)nc2n(Cc3cccc(F)c3)ccn12 [GSK2297430],0
14,CN(C(=O)c1ccc(-c2cc(-c3c[nH]nc3-c3ccccn3)ccn2)cc1)C1CCOCC1 [GW810083],0
15,CC(=O)Nc1ccc(COc2ccc(Nc3ccnc4cc(-c5ccccn5)ccc34)cc2)cc1.Cl [GW440148],8
16,NS(=O)(=O)c1cccc(-c2ccc3nccc(-c4cccc(S(N)(=O)=O)c4)c3c2)c1 [GW867253],0
17,N#Cc1c(N2CCOCC2)sc(-c2ccn[nH]2)c1-c1ccc(Cl)cc1,27
